Screening data deposited in PubChem BioAssay by National Center for Advancing Translational Sciences (NCATS).
An excerpt weighted towards active compounds, which were near 17% of everything screened.
HepG2 tox – kills HepG2 cells in TGF-b inhibitor counter-screen. AID 588856. 410,000 tested, 0.76% active. HepG2 CAGA-GFP viability, ATP luminescence, 18 h. Potency, µM (highest dose often 46.1 µM), without a hit: at the top dose activity change, negative = cytotoxicity, usual class: cytotoxic
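CellTiter-Glo luminescence gave cytotoxicity after 18 hours at 37 degrees C. The cells were HepG2 CAGA-GFP in 1% FBS DMEM, stimulated with 500 pg/mL TGF-beta after compound addition. %Activity was normalised to no-cell wells (complete cell-killing) and DMSO (no toxicity), and curves were fitted and classified.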
TDP1 cell noCPT – qHTS for Inhibitors of human tyrosyl-DNA phosphodiesterase 1 (TDP1): qHTS in cells in absence of CPT. Potency, µM (highest dose often 46.2 µM), inactives show at the top dose activity change, negative = growth inhibition, actives largely listed as inhibitors. DT40 Tdp1-/- hTDP1 cells, no CPT, ATP luminescence, 48 h. 420,000 tested, 15% active. AID 686978, 2013; note: % is set by controls: 0 for no effect and ±100 for the full control effect; nearly all actives have a fitted effect of over 55% in size
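A cellular qHTS used chicken DT40 cells lacking endogenous Tdp1 but carrying stably transfected human TDP1. Compounds were applied without camptothecin, and cell growth kinetics were judged by ATP-dependent luminescence after ≥48 hr.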
HT1080 IDH1KD tx – toxicity to HT-1080 IDH1 knockdown cells (counter line) | HT-1080 IDH1 knockdown viability, ATP luminescence, 48 h | Potency, µM (titrated, usually from 46.1 µM), for inactives: at the highest dose activity, negative = toxicity, hits mostly cytotoxic | 360,000 tested, 2% active;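 note: 0% = DMSO wells and -100% = cell-free medium wells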
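Viability of IDH1-knockdown HT-1080 fibrosarcoma cells was assessed by CellTiter-Glo after 48 h at 37 °C with titrated compound; concentration-effect curves were classified by fit quality and response size.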
HT1080-NT tox – kills 2HG-producing HT-1080-NT fibrosarcoma cells | 360,000 tested, 1.6% active | HT-1080-NT fibrosarcoma viability, CellTiter-Glo ATP luminescence, 48 h | Potency, µM (series often up to 46.1 µM), without a hit: at the top dose activity, negative = less viability, actives largely listed as cytotoxic | AID 686970;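 note: NT is the 2HG producing partner of a matched IDH1 knockdown line; 0% = DMSO-treated cells and -100% = media-only wells without cells; nearly all actives have a fitted effect of over 55% in size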
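Fibrosarcoma NT cells, 750 per well in 5% FBS RPMI, were exposed to compound for 48 hours. Viability: CellTiter-Glo luminescence.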
TGFb SMAD3 inh – TGF-b pathway inhibition. HepG2 CAGA-GFP TGF-b/SMAD3 reporter, GFP fluorescence, 18 h; TGF-beta stimulated, 500 pg/mL final. Potency, µM (doses to about 46.1 µM), inactives show at the top dose activity, negative = inhibition, hits mostly inhibitors. 410,000 tested, 1.2% active. AID 588855; note: % is set by controls: 0 for no effect and ±100 for the full control effect; nearly all actives have a fitted effect of over 65% in size
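HEPG2 CAGA-GFP cells (1000/well, DMEM with 1% FBS) were pre-incubated 2 h at 37 degrees C, given compound by pin tool, then stimulated with TGF-beta at 500 pg/mL final for 18 h before per-cell GFP fluorescence imaging.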
TDP1 cell CPT – DT40-hTDP1 cell growth loss with CPT; chicken DT40 Tdp1-/-;hTDP1 cells + 20 nM CPT, ATP luminescence, 48 h; Potency, µM (highest dose often 46.2 µM), inactives show at the highest dose activity change, negative = growth inhibition, usual class: inhibitors; 420,000 tested, 12% active; note: % is set by controls: 0 for no effect and ±100 for the full control effect; nearly all actives have a fitted effect of over 55% in size
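Cell growth measured by CellTiter-Glo luminescence after a minimum 48 h, 37 C compound exposure with 20 nM CPT in Tdp1-knockout DT40 cells stably expressing hTDP1, seeded 400/well; qHTS titration format.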
An asterisk follows results filed as active; ? = inconclusive; . = no result shown; [ ] = remark or other dose. Calls come from the whole dose curve; as a rule, active = well fitted curve in the direction sought with a large enough effect; inconclusive = small, poorly fitted or top-dose-only effect, or another doubt; inactive = no such curve, though single readings can be large; an effect the other way counts as inactive or inconclusive. Potency is the fitted concentration of half-maximal effect.

SMILES	HepG2 tox	TDP1 cell noCPT	HT1080 IDH1KD tx	HT1080-NT tox	TGFb SMAD3 inh	TDP1 cell CPT
CCC(=O)Oc1ccc2c(C)cc(=O)oc2c1C	0.9%	6.51µM*	16.3%	-1.0%	0.9%	?
O=C(Nc1ccc(OC(F)F)cc1)Nc1cccc(C(F)(F)F)c1	8.91µM*	4.61µM*	?	?	?	3.66µM*
O=C(CNS(=O)(=O)Cc1ccccc1)NCc1ccccc1	7.4%	1.6%	17.6%	20.9%	-1.3%	7.6%
CCC(C)C1Nc2ccc(C(=O)NCCc3ccc(OC)c(OC)c3)cc2NC1=O (stereo not drawn)	6.1%	?	?	?	-1.1%	16.4µM*
CCOC(=O)c1cc2c(=O)n3ccccc3nc2n(CCOC)c1=NC(=O)c1ccncc1	-16.3%	?	-10.3%	-4.8%	0.0%	?
CC(C)(CO)NS(=O)(=O)c1ccc2c(c1)Cc1cc(S(=O)(=O)NC(C)(C)CO)ccc1-2	-16.7%	2.6%	-5.1%	-26.5%	6.4%	0.6%
COc1ccc(CCn2c(=S)[nH]c(=O)c3nccnc32)cc1OC	.	3.16µM*	-5.2%	2.9%	.	6.31µM*
COc1ccc(-c2oc3ccc(-c4cc(OC)c(OC)c(OC)c4)cc3c2-c2ccc(OC)cc2)cc1	9.1%	?	-3.7%	22.1%	-16.1%	?
COc1ccccc1C(=O)N1CCC(c2noc(-c3ccc(S(=O)(=O)N4CCCC4)cc3)n2)CC1	-30.6%	16.4µM*	.	.	-13.6%	23.1µM*
Cc1nn(Cc2ccc(Cl)cc2)c(C)c1NC(=O)CCCn1nc([N+](=O)[O-])c(Cl)c1C	-14.4%	?	-3.6%	-5.3%	-11.3%	14.6µM*
CC1=C(C(=O)Nc2ccccc2C(=O)N2CCN(c3ccccc3)CC2)SCCO1	-20.5%	18.4µM*	12.2%	-1.3%	-19.8%	?
CC(C)CCN(C(=O)c1csnn1)C(C(=O)NC1CCCCC1)c1ccc(F)cc1 (stereo not drawn)	-10.3%	?	-8.1%	-29.4%	-29.7%	-16.9%
COc1ccccc1NC(=O)CN1C(=O)C2(SCC(=O)N2c2ccc(C)c(C)c2)c2ccccc21 (stereo not drawn)	-28.0%	?	.	.	-29.0%	?
COc1ccc(NC(=O)c2cc3c(CO)cnc(C)c3oc2=Nc2cccc(C)c2)c(OC)c1	-1.8%	4.11µM*	23.2%	-5.5%	-0.1%	?
CC(=NN=C(C)c1ccc(O)cc1)c1ccc(O)cc1	-9.6%	16.4µM*	-1.1%	-19.2%	0.1%	?
CCOc1ccc(N2CC(NC(=O)c3ccc(S(=O)(=O)N4CCOCC4)cc3)CC2=O)cc1 (stereo not drawn)	-2.6%	?	.	.	-8.7%	-7.3%
COc1ccccc1C(=O)N(Cc1cc2cccc(C)c2nc1N1CCC(O)CC1)C1CC1	.	16.4µM*	.	.	.	-6.8%[9.04 µM]
CC(C)(C)c1ccc(C(=O)N2CCNC(=O)C2CC(=O)Nc2ccc(F)cc2)cc1 (stereo not drawn)	24.7%	-19.1%	-0.5%	-5.9%	16.9%	-8.9%
O=C(c1cccs1)N1CCC(c2nc(-c3ccc(S(=O)(=O)N4CCOCC4)cc3)no2)CC1	-9.2%	18.4µM*	-27.9%	-6.0%	-0.7%	?
CC(C)(C)c1ccccc1NC(=O)Nc1nc(C(N)c2ccccc2Cl)cs1 (stereo not drawn)	-39.9%	?	?	?	?	?
Cc1cccc(OCC(=O)NCc2ccc3c(c2)CCN3C(=O)c2ccccc2)c1	-0.9%	23.1µM*	.	.	31.6%	?
COc1ccc(C(=O)c2c(N)c(C(=O)Nc3cccc(OC)c3)c3ccccn23)cc1	-0.8%	-26.8%	.	.	10.7%	?
Cc1cnc2c3c(cc(Cl)c2c1)-c1ccccc1S(=O)(=O)N3	-84.8%	.	.	.	3.98µM*	.
COCCNC(=S)N1CCN(c2cccc(C(F)(F)F)c2)CC1	-22.1%	23.1µM*	?	-4.7%	0.0%	?
COc1cccc(Nc2nc(-c3ccccc3)nc3ccccc23)c1	-68.0%	?	?	?	?	23.1µM*
SMILES	HepG2 tox	TDP1 cell noCPT	HT1080 IDH1KD tx	HT1080-NT tox	TGFb SMAD3 inh	TDP1 cell CPT
COc1cccc(CNC(=O)Cn2c(=O)ccc3cc(S(=O)(=O)N4CCC(C)CC4)ccc32)c1	-22.6%	?	.	.	-9.2%	?
COc1ccc(Cn2ccnc2SCC(=O)Nc2ccc3c(c2)OCCO3)cc1	-3.3%	-8.9%	.	.	-2.7%	?
Cc1cnc(C(=O)OCC(=O)c2c(N)n(CC(C)C)c(=O)n(C)c2=O)cn1	-5.3%	?	-4.9%	-6.0%	1.1%	-25.7%
CN1CCN(c2ccc([N+](=O)[O-])cc2NC(=O)c2ccco2)CC1	-1.4%	-19.0%	0.0%	-0.8%	-4.5%	-25.2%
CCOC(=O)C1CCN(C(=O)c2ccc3c(=O)n4nc(Nc5ccccc5OC)sc4nc3c2)CC1	-12.4%	20.6µM*	-11.3%	-13.8%	-4.1%	25.9µM*
CC1CCN(S(=O)(=O)c2ccc3c(c2)NC(=O)CS3)CC1	0.1%	16.3%	5.9%	11.1%	2.5%	-15.7%
CC(C)c1ccc(C(C(=O)NC2CCCC2)N(C(=O)c2csnn2)C2CC2)cc1 (stereo not drawn)	2.8%	?	-3.0%	1.8%	2.5%	-29.9%
O=C(N/N=C/c1ccc[nH]1)c1cccnc1	-28.9%	6.51µM*	-1.2%	12.6%	9.3%	14.6µM*
Cc1ccc2nc(SCc3nc(-c4ccc(Cl)cc4)no3)[nH]c2c1	-72.5%	23.1µM*	.	.	?	16.4µM*
Cc1ccc(C)c(N2CCN(C(=O)c3ccc(NC(=O)c4nsc5ccccc45)cc3)CC2)c1	3.8%	18.4µM*	.	.	-2.0%	20.6µM*
COC(=O)c1c(C)[nH]c(C(=O)COC(=O)CCc2ccc(OC)c(OC)c2)c1C	-18.0%	?	0.2%	11.1%	0.6%	-2.8%
COc1cccc(N2CCN(c3ncnc4onc(-c5ccc(F)cc5)c34)CC2)c1	-1.0%	0.4%	.	.	14.7%	5.3%
